Source: PubChem BioAssay AID568 (Sanford-Burnham Center for Chemical Genomics, 2006)
Screen size: about 83,000 compounds; fewer than 10 were called active. No rule for the calls is given here. These entries were drawn from the full list. Potency and affinity values are given separately.

These compounds were tested against Heat shock cognate 71 kDa protein (Homo sapiens) (UniProt P11142) (assay: small molecules displacing fluorescent ligand from Hsc70 – biochemical, fluorescence polarization, primary screen (AID 568)). Conditions: mP, at 20 µM, stronger effect = higher value.
Chain of Heat shock cognate 71 kDa protein (Homo sapiens) (P11142 whole entry, looked up): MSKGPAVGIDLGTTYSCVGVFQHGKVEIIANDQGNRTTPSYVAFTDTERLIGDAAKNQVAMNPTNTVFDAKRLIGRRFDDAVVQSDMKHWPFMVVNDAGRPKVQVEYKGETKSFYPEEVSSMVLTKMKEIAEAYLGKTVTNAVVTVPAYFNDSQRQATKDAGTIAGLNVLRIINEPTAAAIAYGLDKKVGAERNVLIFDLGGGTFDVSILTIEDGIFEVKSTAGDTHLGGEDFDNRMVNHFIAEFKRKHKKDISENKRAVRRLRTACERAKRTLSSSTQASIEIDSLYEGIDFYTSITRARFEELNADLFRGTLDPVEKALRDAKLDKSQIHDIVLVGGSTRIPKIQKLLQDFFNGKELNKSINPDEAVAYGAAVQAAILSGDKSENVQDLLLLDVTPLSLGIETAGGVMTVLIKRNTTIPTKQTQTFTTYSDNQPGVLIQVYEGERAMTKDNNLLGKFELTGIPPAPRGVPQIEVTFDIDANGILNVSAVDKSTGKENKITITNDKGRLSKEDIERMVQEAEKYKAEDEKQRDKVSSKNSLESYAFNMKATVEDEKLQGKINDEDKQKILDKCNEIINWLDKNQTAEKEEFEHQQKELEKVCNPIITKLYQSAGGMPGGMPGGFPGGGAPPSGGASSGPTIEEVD
Chain of Heat shock cognate 71 kDa protein (Homo sapiens) (P11142 whole entry, looked up): as above

displacement, inactive:
CCOC(=O)c1sc(=S)n(-c2ccccc2OC)c1N 4.2%
COc1ccc(N(CC(=O)Nc2cc(OC)ccc2OC)S(=O)(=O)c2c(C)nn(C)c2C)cc1 -0.1%
Oc1c(Cl)cc(Cl)cc1Sc1cc(Cl)cc(Cl)c1O 11.6%
Oc1c(Cl)cc(Cl)c2c1NCCC2 1%
NC(=O)CSc1nnc(Cc2ccc3c(c2)OCO3)n1C1CCCCC1 -4.2%
COc1cccc(Nc2c(F)c(F)c(F)c(F)c2C(=O)O)c1 3.7%
CC1(C)CC(=O)C2=C(C1)OC(N)=C(C#N)C21C(=O)N(Cc2ccccc2Cl)c2ccccc21 (stereo not given) -38.5%
O=C(CSc1nc(-c2ccco2)cc(C(F)(F)F)n1)NC1CCCCCCC1 -4.2%
Cc1ccc2c(c1)N(Cc1ccc3c(c1)OCO3)C(=O)C(C)O2 (stereo not given) -2.1%
O=C(Cn1cnc2c(nnn2Cc2ccccc2)c1=O)N1CCCc2ccccc21 2%
CC(=O)NCCc1ccc(S(=O)(=O)NC2OC(=O)c3ccccc32)cc1 (stereo not given) -3.3%
CC1(C)Cc2c(c(N3CCOCC3)nc3sc4c(=O)[nH]cnc4c23)CS1 -5%
C=CCN1C(=O)C2C(C(=O)NCc3ccccc3)C3C=CC2(O3)C1C(=O)NC(C)(C)C (stereo not given) -3.6%
O=C1CCCCCN1CSc1nc2ccccc2s1 5.1%
CCOC(=O)N1CCN(C(=O)CN(c2ccc3c(c2)OCO3)S(C)(=O)=O)CC1 0.1%
Oc1ccccc1-c1cc(-c2ccco2)[nH]n1 1.3%
CC(=O)Nc1ccc(S(=O)(=O)N(C)CC(=O)Nc2ccccc2N2CCOCC2)cc1 -0.5%
COc1ccc(-c2nc(CS(=O)CC(=O)NCc3cccnc3)c(C)o2)cc1 (stereo not given) 1.8%
Cc1ccc(C)c(N(CC(=O)NC2CCCC2)C(=O)CCCC(=O)Nc2ccccn2)c1 4.6%
CN1CCc2c(sc3c2C(=O)NC(/C=C/c2ccco2)N3)C1 (stereo not given) 5.2%
CCOc1c(Cl)cc(C(=O)NCCN2CCCCC2)cc1Cl -10.7%
Cc1ccccc1NC(=O)Cn1cccc1 -0.7%
Cc1ccc(-c2nn3c(-c4ccco4)nnc3c3ccccc23)cc1S(=O)(=O)NCC1CCCO1 (stereo not given) 1%
CC1CC(C)CN(CCCNC(=O)C2CCN(S(=O)(=O)N3CCCCC3)CC2)C1 (stereo not given) -3.8%
O=C(Nc1ccc(-c2nc3ccccc3[nH]2)cc1)c1ccco1 -7.1%
CC(C)N(C#N)c1nc(N2CCOCC2)nc(N2CCOCC2)n1 9.4%
CC1=C(C(=O)N(C)CCC#N)C2(CCCCC2)OC1=O -1.4%
O=C(NC(Cc1ccccc1)c1nc2ccccc2[nH]1)C1CC(=O)N(c2ccc3c(c2)OCCO3)C1 (stereo not given) -10.1%
Cc1ccc(C(=O)Nc2cc(=O)n(C)c(=O)n2C)o1 5.3%
O=C(CCCn1c(=S)[nH]c2cc3c(cc2c1=O)OCO3)N1CCN(c2ccccn2)CC1 -4.4%
Cc1cnc(NC(=O)c2cc3c(C)nn(-c4ccccc4)c3s2)s1 -5.6%
CC1CCN(C(=O)c2cc(-c3ccccc3O)on2)CC1 -5%
CCOC(=O)C1CCCN(CCC(=O)Nc2ccc(C)cc2)C1 (stereo not given) -2.2%
CCCCN(C(=O)CNC(=O)c1ccco1)C(C(=O)NC1CCCC1)c1ccc(OC)cc1 (stereo not given) 2.3%
O=C(Nc1ccc(F)c(F)c1)c1cccnc1 -5.4%
Cc1cc(C(=O)CN2C(=O)NC(c3ccccc3)(c3ccccc3)C2=O)c(C)n1Cc1ccccc1 -22.9%
Cc1nnc(SCC(=O)Nc2ccc(S(=O)(=O)N3CCCCC3)cc2)s1 -3.1%
CN(C)S(=O)(=O)c1ccc(NC(=O)c2c(F)cccc2Cl)cc1 -2.2%
Cc1c(C(=O)OCC(=O)N2c3ccccc3CC2C)oc2ccccc12 (stereo not given) -0.6%
O=C(NCCN1CCOCC1)Nc1ccc(Cl)cc1Cl -6.7%
